The list is not random: actives were taken first. Their share in the collection is about 2.9%.
Nrf2 ARE act – qHTS of Nrf2 Activators; Potency, µM (series often up to 46.1 µM), actives largely listed as activators; 410,000 tested, 0.31% active; AID 624171, 2012; AREc32 ARE-luciferase reporter (MCF7-derived line), luminescence, 24 h; further: nearly all actives have a fitted effect of over 65% in size
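Each well held 1000 AREc32 cells, which were incubated with compound for 24 hr at 37 deg C after overnight attachment, and ARE reporter activity was quantified by firefly luciferase luminescence.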
S2 tox – Viability Counterscreen for Primary qHTS for Inhibitors of ATXN expression | S2 cells (HEK-293 line with an ATXN2-luciferase reporter) viability, CellTiter-Fluor protease fluorescence, 24 h | Potency, µM (titrated, usually from 56.7 µM), usual class: cytotoxic | 400,000 tested, 0.49% active; further: nearly all actives have a fitted effect of over 40% in size
ATXN2 expr inh – Primary qHTS for Inhibitors of ATXN expression; 360,000 tested, 0.72% active; HEK-293 ATXN2-luciferase reporter, luminescence, 24 h; Potency, µM (series often up to 57 µM), usual class: inhibitors; further: nearly all actives have a fitted effect of over 55% in size
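ATXN2-luciferase reporter cells (luciferase flanked by upstream and downstream ATXN2 gene portions) were treated 24 h at 37 °C with compounds at up to 57 uM. SteadyGlo luminescence gave expression; GF-AFC fluorescence gave viability.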
Nrf2 inh – Nrf2 qHTS screen for inhibitors; A549 ARE-Fluc reporter, luciferase luminescence, 18-24 h; Potency, µM (titrated, usually from 46 µM), hits mostly inhibitors; 360,000 tested, 2.1% active; AID 504444, 2011; further: nearly all actives have a fitted effect of over 60% in size
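Reporter: ARE-Fluc in A549. Exposure: 18-24 h, 37 °C, 5% CO2, 5% FBS OPTI-MEM. Readouts: fluorescent cytotoxicity (CellTiter-Fluor), then luminescent Nrf2 signal after BugLite.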
A549 tox – Nrf2 qHTS screen for inhibitors: counterscreen for cytotoxicity | A549 ARE-Fluc cells, CellTiter-Fluor viability, 18-24 h | Potency, µM (doses to about 46 µM), most hits filed as inhibitors | 390,000 tested, 0.16% active
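Cytotoxicity counterscreen: CellTiter-Fluor fluorescence was measured in A549 ARE_Fluc cells after 18-24 h of compound exposure in a concentration series. The subsequent BugLite luminescent read reports ARE-luciferase activity.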
Numbers stand for hits; 0 = inactive; ? = inconclusive; - = no result shown; ! = a repeat was not active; [ ] = dose if it differs, or a comment. The call rests on the fitted dose curve; in most records, active means well fitted curve in the direction sought with a large enough effect; inconclusive means small, poorly fitted or top-dose-only effect, or another doubt; inactive means no such curve, though single readings can be large; an effect the other way counts as inactive or inconclusive.

SMILES	Nrf2 ARE act	S2 tox	ATXN2 expr inh	Nrf2 inh	A549 tox
Cc1cc(C)cc(NC(=O)CN2CCN(CCN=CC3=C(O)CC(C)(C)CC3=O)CC2)c1	0	0	0	?	0
COc1ccc(OCC(=O)Nc2ccc(NC(=O)c3cccs3)c(OC)c2)cc1	0	0	0	0	0
Oc1ccc(CN2CCC(Cc3ccccc3)CC2)c2cccnc12	0	0	?	?	0
CCn1c(-c2cc(-c3ccc(C)cc3)nc3ccccc23)n[nH]c1=S	0	0	0	0	0
CCOC(=O)c1cnc2ccccc2c1Nc1ccc(N2CCOCC2)cc1	0	0	0	0	0
CCCCn1c(N)c(N(CCC(C)C)C(=O)COC(=O)c2ccc([N+](=O)[O-])s2)c(=O)[nH]c1=O	0	0	0	23µM	0
N#C/C(=C/c1ccc(N2CCOCC2)o1)c1ccc(Cl)cc1	12.6µM	0	0	?	?
N#CCSc1nccc(/C=C/c2ccccc2)n1	11.2µM	0	0	?	0
CN(C)c1ccc(-n2cccc2/C=C/[N+](=O)[O-])cc1	0	29.9µM	?	?	0
Cc1cc(C)cc(Nc2sc(C(=O)c3ccccc3)c(N)c2S(=O)(=O)c2ccccc2)c1	0	?	0	-	0
Cc1cc([N+](=O)[O-])ccc1NC(=O)CN1C2CCC1CC(NC(=O)NC13CC4CC(CC(C4)C1)C3)C2 (stereo unspecified)	0	0	0	16µM	0
COc1cc(/C=C2\SC(=O)N(c3cccc(Cl)c3)C2=O)cc([N+](=O)[O-])c1O	0	0	0	?	13µM
O=C(Nc1ccc2c(c1)CCCN2C(=O)c1cccs1)c1ccc(F)c(F)c1	0	25µM	?	-	0
CCOC(=O)C1(O)CSc2nc3sc(C(=O)O)c(C)c3c(=O)n21 (stereo unspecified)	0	0	0	0	0
CCOc1ccc(C(=O)NC(=S)Nc2cccc(S(=O)(=O)NC3=NCCC3)c2)cc1	0	0	-	?	?
COC(=O)c1ccc(CC2(C)C(=O)Nc3ccc(OC(F)(F)F)cc32)o1 (stereo unspecified)	0	0	0	-	-
Cn1c2ccccc2n2c(=O)c(=O)n(CC(=O)c3ccc(Cl)cc3)nc12	0	0	0	0	0
CCOC(=O)c1ccc2ncc(C(=O)OCC)c(Nc3ccc(N4CCOCC4)cc3)c2c1	0	?	22.4µM	0	0
COc1ccccc1/C=C/C(=O)c1cc(Br)ccc1OC(=O)c1ccco1	0	?	?	26µM	?
FC(F)(F)c1nnc2c(Sc3ccc(Cl)cc3)nc3ccccc3n12	0	0	?	?	0
C=CCn1c(SCCOc2ccc(OC)cc2)nnc1C(C)NC(=O)Cc1ccc(OC)cc1 (stereo unspecified)	0	0	0	23.1µM	0
O=C(NNC(=O)c1ccc(F)cc1)c1ccncc1	0	0	-	0	0
Cc1ccc(Cl)cc1N1CCN(Cc2nc3c(c(=O)[nH]c(=O)n3C)n2Cc2ccccc2F)CC1	0	0	0	18.4µM	0
O=C1CN(C(=O)CNC(=O)c2ccccc2Cl)c2ccccc2N1	0	0	0	0	0
CC1(C)C(=O)C=CC(=O)C(C)(C)C(=O)C=CC(=O)C(C)(C)C2=CC=C(O2)C(C)(C)C(=O)C=CC1=O	?	-	25.1µM	0	0
SMILES	Nrf2 ARE act	S2 tox	ATXN2 expr inh	Nrf2 inh	A549 tox
COc1ccc(C2c3c(-c4c(C)cc(C)cc4O)n[nH]c3C(=O)N2Cc2ccco2)cc1 (stereo unspecified)	0	18µM	?	0	0
COc1ccc(C(C(=O)NC2CCCCC2)N(C(=O)CCl)c2ccc(C)cc2)cc1 (stereo unspecified)	0	-	?	?	0
Cc1cc(C(=O)Nc2cccc(O)c2)co1	0	0	0	0	0
CC(=O)c1ccc(NC(=O)CSc2nnc(-c3ccncc3)n2-c2ccccc2)cc1	0	0	0	-	0
COc1cccc(NC(=O)c2oc3ccccc3c2NC(=O)C(C)(C)C)c1	0	0	0	9.2µM	0[1.84 µM]
COc1ccc(NC(=O)/C(C#N)=C/c2c(C)nn(-c3ccc(F)cc3)c2Cl)cc1Cl	0	0	0	0	0
COc1cccc(CN(C)C(=O)c2cccc(S(=O)(=O)N3CCN(Cc4ccccc4)CC3)c2)c1OC	0	0	0	10.3µM	0
Cc1c(O)cccc1C(=O)N[C@@H](CSc1ccccc1)[C@H](O)CN1C[C@H]2CCCC[C@H]2C[C@H]1C(=O)NC(C)(C)C	0	11µM	20µM!	?	?
CCCCCn1c(=O)[nH]c2cc(C(=O)N3CCN(Cc4ccc5c(c4)OCO5)CC3)ccc2c1=O	0	0	?	0.82µM	?
CCN(Cc1ccc2c(c1)OCO2)C(=O)/C=C/c1cccc(Br)c1	0	0	0	?	0
Cn1nc(OCCOc2ccccc2)ccc1=O	0	0	0	0	0
CCCCc1c(C)nc2c(-c3ccc(OC)cc3)c(C)[nH]n2c1=O	0	0	0	21µM	0
CC(/C=N/NC(=O)CSc1nc2ccccc2n1C)=C\c1ccco1	13µM	0	0	0	0
Cc1ccc(S(=O)(=O)c2ccc([N+](=O)[O-])cn2)cc1	0	-	?	?	0
COc1cc2ncnc(NCCc3ccccc3)c2cc1OC	0	?	0	23.1µM	0
CC1CCCCN1S(=O)(=O)c1ccc(C(=O)Nc2ccccc2-c2nc3ccccc3[nH]2)cc1 (stereo unspecified)	0	0	0	23µM	0
CCc1ccc(C(=O)COC(=O)c2cc([N+](=O)[O-])ccc2NCCO)cc1	0	0	0	7.3µM	15µM
O=C(NCc1ccc(OC(F)(F)F)cc1)c1ccc2c(c1)S(=O)(=O)c1ccccc1C2=O	0	0	0	?	0
O=C(C1=C[C@H](c2ccc3c(c2)OCO3)C[C@H](OCc2ccc(CO)cc2)O1)N1CCN(Cc2ccc3c(c2)OCO3)CC1	0	0	0	21µM	0
O=c1[nH][nH]c(=S)n1C1CCCCC1	0	0	0	0	0
COc1cccc(CN(C)C(=O)c2cccc(S(=O)(=O)N3CCN(c4ccc(F)cc4)CC3)c2)c1OC	0	0	?	8.2µM	?
O=C(NNC(=S)NC1CCCCC1)c1sc2ccccc2c1Cl	0[9.22 µM]	0	0	?	0
COc1ccc(CNC(=O)c2cnn3c(C)c(Cc4c(F)cccc4Cl)c(C)nc23)cc1	0	0	0	-	?
CCOC(=O)C1CCCN(C(=O)c2ccc3c(c2)sc2nc(-c4ccc(C)cc4C)cn23)C1 (stereo unspecified)	0	0	0	0	0
CCN(CC)CCCNC1=C(Cl)C(=O)c2ccccc2C1=O	0	23.8µM	?	?	?
O=S(=O)(CC(CN1CCCCC1)N1CCCCC1)c1ccccc1 (stereo unspecified)	0	-	-	18µM	?
CCc1nc(N2CCN(C(=O)CCCl)CC2)c2c3c(sc2n1)CCCC3	0	0	-	-	-
COc1cc(C(=O)Nc2ccc(C(=O)c3cccs3)cc2)cc(OC)c1OC	0	0	-	21µM	0
